According to PubChem BioAssay AID1259336 (Sattelle Laboratory, UCL Respiratory, Division of Medicine, …, 2017):
Values without a mark were called inactive. Calls of active or inactive are those of the source. Rule as the data show it: active = log2 fold change growth below about -1.8; inactive = the rest.

Assay: anthelmintic activity against nematode growth – whole organism, log2 fold change (AID 1259336);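 also: growth scored by imaging after five days at 20 °C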
Conditions: C. elegans growth, anthelmintic screen; hits give low values
With `NCC(=O)N1CCn2c(nc(-c3ccccc3)c2Nc2ccc3c(c2)OCO3)C1` the log2 fold change growth was 0.0553. For `CCc1ccc([C@@H](NCc2nc(N)nc(N(C)C)n2)C(C)C)cc1`, the log2 fold change growth was 0.433. `CCCn1nnc(NC(=O)COc2ccc(C3CCCCC3)cc2)n1` showed a log2 fold change growth of 0.0714. With `C[C@@H](c1cc(Cl)cc(Cl)c1)N(C)c1ncc2c(N)nc(N)nc2n1` the log2 fold change growth was -0.371. `O=C1Nc2ccc(Br)cc2[C@@]12NCCc1c2[nH]c2ccccc12` gave a log2 fold change growth of -0.19. For `CC(C)(C)C1CCC(CC2=C(O)c3ccccc3C(=O)C2=O)CC1` (stereo not drawn), the log2 fold change growth was -0.0767. Molecule `Cc1[nH]c2ccccc2c1[C@H](c1cccs1)N1CCN(C)CC1` has a log2 fold change growth of -0.0891. With `COC[C@H](C)NC(=O)CSc1ncnc2sc(-c3ccccc3)cc12` the log2 fold change growth was -0.053. For `OCCc1ccc(Nc2nccc(-c3nnc4ccccn34)n2)cc1`, the log2 fold change growth was -0.0214. `CC(C)N=c1cc2n(-c3ccc(Cl)cc3)c3ccccc3nc-2cc1Nc1ccc(Cl)cc1` showed a log2 fold change growth of 0.0581. In the case of `Cc1nn(C)cc1[C@H](C)Nc1nncc(-c2ccc(C(F)(F)F)cc2)n1`, the log2 fold change growth is reported as 0.429. With `O=C(NCc1cc(Cl)cc(Cl)c1)c1c(C(F)(F)F)nc2ccccn12` the log2 fold change growth was -0.11. `COc1ccc(S(=O)(=O)Nc2ccc(CN3CCN(C(=O)c4cccc(C#N)c4)CC3)cc2)cc1` gave a log2 fold change growth of 0.00585. In the case of `CC(C)(C)n1nc(Cc2cccc3ccccc23)c2c(N)ncnc21`, the log2 fold change growth is reported as -0.527. For `COc1ccc2nc(C)cc(OCC(=O)NCc3ccccc3)c2c1`, the log2 fold change growth was 0.118. `COc1cc(Br)cc2cc(C(=O)Nc3cccc(C(F)(F)F)c3)c(=O)oc12` showed a log2 fold change growth of 0.421. `NC[C@@H](c1cccs1)S(=O)(=O)c1ccccc1` gave a log2 fold change growth of 0.289. Molecule `Clc1cccc(CO[C@H]2CCc3ccccc3[C@@H]2n2ccnn2)c1` has a log2 fold change growth of 0.571. Work on `NC(=O)c1cc(-c2ccsc2)ccc1OCCOc1ccccc1` yielded a log2 fold change growth of 0.0714. In the case of `Cc1cc(C)n2nc(C(=O)Nc3cc(C(F)(F)F)ccc3N3CCOCC3)nc2n1`, the log2 fold change growth is reported as 0.174. Molecule `O=C(NC1=NCCS1)c1sc2cc(F)ccc2c1Cl` has a log2 fold change growth of -0.159. In the case of `O=C(c1ccco1)N(CCCn1ccnc1)c1nc2c(Cl)cccc2s1`, the log2 fold change growth is reported as -2.18 (active). `CN1CCN(S(=O)(=O)c2ccc(-c3ccc4c(Nc5ncc(Cl)cn5)ccnc4c3)cc2)CC1` gave a log2 fold change growth of 0.346. In the case of `O=C(NCc1nnc2n1CCCCC2)c1ccc(-c2ccc(F)cc2)o1`, the log2 fold change growth is reported as 0.174. For `COc1cc(C2=NCCN2)cc2cc(-c3ccc(C4=NCCN4)cc3)oc12`, the log2 fold change growth was 0.303. `COc1cccc(NC(=O)c2c(NC(=O)c3cccnc3)sc3c2CCC3)c1` showed a log2 fold change growth of -1.12. Molecule `CN1CCN(S(=O)(=O)c2ccc(-c3ccc4c(Nc5ccc6n[nH]nc6c5)ccnc4c3)cc2)CC1` has a log2 fold change growth of -0.667. For `COC(=O)Nc1nc2ccc(C(=O)c3ccccc3)cc2[nH]1`, the log2 fold change growth was -6.04 (active). For `CCc1c(C)nc(-n2nc(C)cc2NC(=O)c2ccccc2SC)[nH]c1=O`, the log2 fold change growth was -0.0348. In the case of `Clc1ccc(-n2cc(COc3ccnc4ccccc34)nn2)cc1`, the log2 fold change growth is reported as -5.7 (active). For `O=C(NCCN1CCCC1)c1cc(NCCCCN2CCC(F)(F)CC2)nc2ccc(Cl)cc12`, the log2 fold change growth was 0.489. In the case of `Cc1nc(-c2cccc(NCc3ccccc3)c2)[nH]c1C`, the log2 fold change growth is reported as 0.123. Work on `O=C(Nc1cccc(-c2ccc(NCCCN3CCCC3)nc2)c1)c1ccccc1` yielded a log2 fold change growth of 0.467. Work on `OCc1ccc(-c2cncc(Nc3cccc(Cl)c3)c2)cc1` yielded a log2 fold change growth of -0.873. For `CC1CCCN(C(=O)C(C)Nc2cc(Cl)ccc2N2CCOCC2)C1` (stereo not drawn), the log2 fold change growth was 0.538. `COC(=O)c1c(NC(=O)c2cc3ccccc3oc2=O)sc2c1CCN(Cc1ccccc1)C2` showed a log2 fold change growth of -0.125. `Nc1nccc2ccc(-c3ccc4nccn4c3)cc12` showed a log2 fold change growth of 0.14. `c1ccc(-c2nc(NC3CCCCC3)cc(C3CC3)n2)nc1` gave a log2 fold change growth of -0.0356.
